Assay outcomes (PubChem)
Only some compounds are listed: those with a hit (about 27% of all), similar ones and a draw of the others.
CYP2C19 inhib: human CYP2C19 inhibition; CYP2C19 Supersomes, luciferin-H EGE luminescence, 30 min; inhibition, % at 5 µM; 96,000 compounds, 21% hits;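 active means CYP2C19 inhibition above a set limit at 5 µM in the primary screen, cut at about 50% in these data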;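 further: plate controls were negative control wells for no effect and 2.5 mM tranylcypromine positive control for full effect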
Target sequence (P33261 whole entry, looked up): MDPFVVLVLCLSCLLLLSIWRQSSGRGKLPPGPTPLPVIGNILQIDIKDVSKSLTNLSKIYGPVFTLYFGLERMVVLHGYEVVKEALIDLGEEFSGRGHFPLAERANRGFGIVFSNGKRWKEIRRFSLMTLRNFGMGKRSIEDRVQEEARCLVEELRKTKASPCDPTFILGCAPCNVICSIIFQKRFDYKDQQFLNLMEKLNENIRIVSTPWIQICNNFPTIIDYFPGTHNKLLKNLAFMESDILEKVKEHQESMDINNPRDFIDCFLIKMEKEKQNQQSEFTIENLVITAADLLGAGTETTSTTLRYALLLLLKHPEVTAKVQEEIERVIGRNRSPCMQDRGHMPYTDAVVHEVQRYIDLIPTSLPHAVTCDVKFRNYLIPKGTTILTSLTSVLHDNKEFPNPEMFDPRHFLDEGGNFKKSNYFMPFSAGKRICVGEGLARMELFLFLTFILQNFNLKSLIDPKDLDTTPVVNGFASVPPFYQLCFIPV
CYP2C19 activ: increases human CYP2C19 enzyme activity | activation factor at 5 µM | 96,000 tested, under 10 active | P33261 | recombinant CYP2C19, luciferin-H EGE luminescence; active compounds read high; 0 = fully inhibited enzyme, 1 = untreated enzyme | AID 1025;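 active means activation factor of at least 2 at 5 µM in the primary screen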;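 further: 0 = wells with 2.5 mM tranylcypromine and 1 = vehicle-only wells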
CYP2C9 inh: blocks human cytochrome P450 2C9; P11712; CYP2C9 Supersomes, luciferin-H conversion, luminescence; inhibition, % at 5 µM; 96,000 compounds, 20% hits;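 active means blocking of liver enzyme CYP2C9 beyond about 50% at 5 µM, limit read from the data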
Cav32 inh: human Cav3.2 channel inhibition, primary screen; O95180; B-score at 10 µM; 100,000 compounds, 4% hits; AID 449739; Cav3.2-expressing cells, Fluo-4 calcium fluorescence FDSS; active compounds read low;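 active means single-dose well whose peak fluorescence ratio is a statistical outlier from its plate by either plate-standardised score or position-corrected B-score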
CYP2C9 activ: activators of human CYP2C9 | recombinant CYP2C9, luciferin-H conversion, luminescence; active compounds read high; factor 1 = untreated enzyme, 0 = blocked | activation factor at 5 µM | 96,000 compounds, 1.4% hits | P11712 | AID 1024;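 active means activation factor of 2 or more for CYP2C9 at a 5 µM dose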;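 further: 0 = sulfaphenazole-blocked wells and 1 = vehicle-only wells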
* = called active by the depositor.

Results for CCn1c(CSc2nc3ccccc3n2C)nc2ccccc21 ?
CYP2C19 inhib: 86.1*; CYP2C19 activ: 0.1; CYP2C9 inh: 38.3; Cav32 inh: 0.168; CYP2C9 activ: 0.6

How did Cc1ccc(C(O)c2nccn2C)o1 (configuration not stated) do in these assays?
CYP2C19 inhib: 8.4; CYP2C19 activ: 0.9; CYP2C9 inh: 5.4; Cav32 inh: 0.841; CYP2C9 activ: 0.9

Results for Cc1n[nH]c(C)c1S(=O)(=O)N1CCCC(C(=O)Nc2ccc3c(c2)OCCO3)C1 (configuration not stated) ?
CYP2C19 inhib: 31.1; CYP2C19 activ: 0.7; CYP2C9 inh: 44.5; Cav32 inh: 0.49; CYP2C9 activ: 0.6

What do the screens show for `O=C(CCn1c(=S)[nH]c2ccccc2c1=O)NCC1CCCO1` (configuration not stated)?
CYP2C19 inhib: 4.0; CYP2C19 activ: 1; CYP2C9 inh: -20.3; Cav32 inh: -4.47*; CYP2C9 activ: 1.2

Results for COc1ccc(-n2c(O)c(Cc3ccccc3)c(=O)n3nc(-c4ccccc4)c(=O)cc23)cc1 ?
Cav32 inh: 0.852

What do the screens show for `O=C(Nc1ccc2c(c1)OCO2)C1CCN(S(=O)(=O)c2cccs2)CC1`?
CYP2C19 inhib: 29.4; CYP2C19 activ: 0.7; CYP2C9 inh: 36.4; Cav32 inh: 0.321; CYP2C9 activ: 0.6

What do the screens show for `COC(=O)C1CCN(C(=O)CSc2nnc(-c3ccncc3)o2)CC1`?
CYP2C19 inhib: 15.3; CYP2C19 activ: 0.8; CYP2C9 inh: -4.8; Cav32 inh: -0.155; CYP2C9 activ: 1

What do the screens show for `O=C(O)C1CCCCC1C(=O)NCCc1c[nH]c2ccccc12` (configuration not stated)?
CYP2C19 inhib: 75.3*; CYP2C19 activ: 0.2; CYP2C9 inh: 33.0; CYP2C9 activ: 0.7

What do the screens show for `Cc1cc(NC(=O)C2C3C(=O)N(Cc4ccc(Cl)cc4)C(C(=O)NC4CCCCC4)C34C=CC2(C)O4)no1` (configuration not stated)?
CYP2C19 inhib: 2.3; CYP2C19 activ: 1; CYP2C9 inh: -24.3; CYP2C9 activ: 1.2

What do the screens show for `CCOc1ccc(C(=O)CN2CCN(S(=O)(=O)c3ccc(Cl)cc3)CC2)cc1`?
CYP2C19 inhib: 57.6*; CYP2C19 activ: 0.4; CYP2C9 inh: 24.2; Cav32 inh: 0.613; CYP2C9 activ: 0.8

How did CC1Cc2ccccc2N1Cc1nc2scc(-c3cccs3)c2c(=O)[nH]1 (configuration not stated) do in these assays?
CYP2C19 inhib: 74.6*; CYP2C19 activ: 0.3; CYP2C9 inh: 95.3*; Cav32 inh: -3.11; CYP2C9 activ: 0

How did COc1ccccc1NC(=O)CNC(=O)c1ccccc1 do in these assays?
CYP2C19 inhib: 65.7*; CYP2C19 activ: 0.3; CYP2C9 inh: 23.4; Cav32 inh: 0.32; CYP2C9 activ: 0.8

What do the screens show for `CCNc1nc2[nH]c(=O)c3c(c2s1)OC(N)=C(C#N)C3c1ccc(C)cc1` (configuration not stated)?
CYP2C19 inhib: -1.6; CYP2C19 activ: 1; CYP2C9 inh: 12.9; Cav32 inh: -0.234; CYP2C9 activ: 0.9

How did CCOC(=O)CNC(=O)CSc1nc2cccnc2n1Cc1ccccc1 do in these assays?
CYP2C19 inhib: 79.7*; CYP2C19 activ: 0.2; CYP2C9 inh: 46.7; Cav32 inh: 0.474; CYP2C9 activ: 0.5

Results for O=C(C1=C[C@@H](c2ccc(C(F)(F)F)cc2)C[C@@H](OCCCCO)O1)N1CCN(Cc2ccc3c(c2)OCO3)CC1 ?
Cav32 inh: -2.85

Results for C#CCSc1nnc(-c2ccccc2)c(=O)[nH]1 ?
CYP2C19 inhib: 6.5; CYP2C19 activ: 0.9; CYP2C9 inh: 55.6*; Cav32 inh: -0.00339; CYP2C9 activ: 0.4

Results for CC(C)(C)C(=O)c1no[n+]([O-])c1/C(=N/O)C(C)(C)C ?
CYP2C19 inhib: 59.4*; CYP2C19 activ: 0.4; CYP2C9 inh: 12.4; Cav32 inh: -7.88*; CYP2C9 activ: 0.9

Results for CCOc1ccc(-n2c(SCC(=O)Nc3ccc4c(c3)OCO4)nc3c(c2=O)SCC3)cc1 ?
CYP2C19 inhib: 33.4; CYP2C19 activ: 0.7; CYP2C9 inh: 59.0*; CYP2C9 activ: 0.4

What do the screens show for `CC(C)N1CC(C(=O)O)CC1=O` (configuration not stated)?
CYP2C19 inhib: 0.8; CYP2C19 activ: 1; CYP2C9 inh: -14.7; Cav32 inh: 0.0631; CYP2C9 activ: 1.1

What do the screens show for `O=S(=O)(c1ccc2ccccc2c1)N1C=CC(C(F)(F)F)=NCC1`?
CYP2C19 inhib: 35.3; CYP2C19 activ: 0.6; CYP2C9 inh: -60.4; Cav32 inh: -3.26; CYP2C9 activ: 1.6

What do the screens show for `Cn1c(SCC(=O)N2CCOCC2)nnc1-c1cccc(NC(=O)c2ccccc2)c1`?
CYP2C19 inhib: -8.8; CYP2C19 activ: 1.1; CYP2C9 inh: 1.5; Cav32 inh: -0.0544; CYP2C9 activ: 1

What do the screens show for `COc1ccc(C(=O)COC(=O)CCCn2c(=O)oc3ccccc32)cc1`?
Cav32 inh: -0.969

Results for CC1Cc2ccccc2N1Cc1nc2cc(Cl)ccc2c(=O)[nH]1 (configuration not stated) ?
CYP2C19 inhib: 56.9*; CYP2C19 activ: 0.4; CYP2C9 inh: 79.8*; Cav32 inh: -1.94; CYP2C9 activ: 0.2

How did C=CCNC(=O)C(C)Sc1ccc(Cl)cc1 (configuration not stated) do in these assays?
CYP2C19 inhib: 70.1*; CYP2C19 activ: 0.3; CYP2C9 inh: 39.1; Cav32 inh: -0.0892; CYP2C9 activ: 0.6

How did COC(=O)C(C)Sc1nc2c(c(=O)n1-c1ccccc1)SCC2 (configuration not stated) do in these assays?
CYP2C19 inhib: 88.7*; CYP2C19 activ: 0.1; CYP2C9 inh: 69.2*; Cav32 inh: 1.44; CYP2C9 activ: 0.3

Results for O=C(CN1C2CCCC1CC(NC(=O)c1ccccc1)C2)Nc1nccs1 (configuration not stated) ?
Cav32 inh: 0.957

Results for Cc1cc(NC(=O)CSc2nc(-c3cccnc3)ccc2C#N)no1 ?
CYP2C19 inhib: 32.8; CYP2C19 activ: 0.7; CYP2C9 inh: 48.2; Cav32 inh: 0.765; CYP2C9 activ: 0.5

Results for CC(=O)c1cn(CC(=O)NCc2ccc3c(c2)OCO3)c2ccccc12 ?
Cav32 inh: -0.988

Results for Cc1ccc(NC(=S)NCC2CCCO2)cc1 (configuration not stated) ?
CYP2C19 inhib: 22.7; CYP2C19 activ: 0.8; CYP2C9 inh: -13.9; Cav32 inh: 0.601; CYP2C9 activ: 1.1

How did O=C(CCC(=O)c1cccs1)OCC(=O)N1CCN(C(=O)c2ccco2)CC1 do in these assays?
CYP2C19 inhib: 12.2; CYP2C19 activ: 0.9; CYP2C9 inh: 12.1; Cav32 inh: -0.0705; CYP2C9 activ: 0.9

Results for Cn1cnnc1SCC(=O)Nc1sc2c(c1C#N)CCCCC2 ?
Cav32 inh: -1.09

What do the screens show for `CCOC(=O)Cc1nnc(NC(=O)CC)s1`?
CYP2C19 inhib: -3.8; CYP2C19 activ: 1; CYP2C9 inh: -5.8; Cav32 inh: 0.646; CYP2C9 activ: 1.1
